Experimental data as given in PubChem BioAssay (NCATS).
Results filed as inconclusive are left out. Unmarked numbers belong to inactive results. Calls follow the shape of the dose curve; as a rule, active = well fitted inhibition curve with a large enough effect; inconclusive = small, poorly fitted or top-dose-only effect; inactive = no such curve, though single readings can be large or run the other way.

Assay: Primary qHTS for inhibitors of nuclear receptor binding SET domain protein 2 (NSD2) in an RCH-ACV wild type WT cells (2C) (AID 1645877); also: nearly all actives have a fitted effect of over 70% in size
Details: RCH-ACV (leukaemia line) NSD2 WT (2C) viability, CellTiter-Glo, 72 h; series mostly up to 44.9 µM; activity change, negative = cell killing: at the top concentration
% is scaled to controls: 0 for no effect and ±100 for the full control effect.

| SMILES | activity change, negative = cell killing [%] |
| --- | --- |
| FC(F)(F)Oc1ccc(-c2ccc3nnc(C(F)(F)F)n3c2)cc1 | -2.25 |
| COc1ccc(OC)c(C2C(C#N)=C(N)Oc3n[nH]c(-c4ccc5ccccc5c4)c32)c1 (stereo not drawn) | -18.5 |
| CCCN(CCN1CCN(c2ccccc2OC)CC1)C1CCc2ncsc2C1 (stereo not drawn) | -16.8 |
| Cc1ccc(Nc2nnc(-c3ccc([N+](=O)[O-])cc3)o2)cc1Cl | -8.38 |
| CCC(C)(C)C1CCc2c(sc(NC(=O)c3ccc(Br)cc3)c2C#N)C1 (stereo not drawn) | 0.664 |
| COc1cccc(OC)c1-c1ccc(C[C@H](NC(=O)c2c(Cl)cccc2Cl)C(=O)O)cc1 | 2.95 |
| O=C(O)Cn1nnc(-c2ccc(CN(CCCCOc3ccc(CN4CCCC4)cc3)CCc3ccccc3)cc2)n1 | -8.41 |
| CCC[C@H](N[C@@H](C)C(=O)N1[C@H](C(=O)O)C[C@@H]2CCCC[C@@H]21)C(=O)O | -7.52 |
